The results in this text go back to PubChem BioAssay (NCI).

Molecules are shown by their SMILES. The panel holds about 83,000 compounds, 20% with a hit somewhere; the sample as a whole holds those more often.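 Cell lines were cultured in 96-well plates, exposed to a single compound concentration, and assessed for percent growth 48 hours later.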 Unmarked numbers belong to inactive results. Active and inactive are the calls of the source. Rule for the calls: active = growth percent below 10; inactive = the rest.

Among the test systems are NCI-H23 lung; NCI-H226 lung; NCI-H322M lung; HOP-62 NSCLC; NCI-H460 lung; NCI-H522 lung; A549/ATCC NSCLC; 786-0 renal; COLO 205 colon; DU-145 prostate; K-562 leukemia; MALME-3M melanoma; MDA-MB-231 breast; RXF 393 renal; SF-268 CNS; SF-295 CNS; SF-539 CNS; UACC-257 melanoma; M14 melanoma; HOP-92 NSCLC.
Common to all, as to test: NCI-60 one-dose screen, 48 h (100 = growth as untreated, 0 = no growth, -100 = all killed)
Common to all, as to settings: 10 µM unless noted

On to `CN1CCN(CCOc2ccc(-c3cnc4c(-c5ccc(C(F)(F)F)cc5)cnn4c3)cc2)CC1`, for which the growth was 48.5% in the experiment with NCI-H23 lung; 87.8% with NCI-H226 lung; 64.3% in the experiment on NCI-H322M lung; 37.5% in the experiment with HOP-62 NSCLC; -50.3% (active) with NCI-H460 lung; 44.4% in the experiment with NCI-H522 lung. The growth was -41.1% (active) in the experiment on A549/ATCC NSCLC; -57.3% (active) with 786-0 renal; -55.7% (active) with COLO 205 colon; 40.7% in the experiment with DU-145 prostate; -36% (active) with K-562 leukemia; 50.4% in the experiment with MALME-3M melanoma. Also, the growth in the experiment on MDA-MB-231 breast was 31.6%; in the experiment with RXF 393 renal, 32.4%; in the experiment on SF-268 CNS it was 48.7%; in the experiment on SF-295 CNS it was 64.4%; with SF-539 CNS, 67.6%; in the experiment on UACC-257 melanoma it was 8.47% (active). The growth in the experiment with M14 melanoma was -64.2% (active).
On to `COC(=O)C1=C(C)NC(C)=C(C(=O)OCC(C)C)C1c1ccccc1[N+](=O)[O-]` (stereo unspecified), for which the growth in the experiment on NCI-H23 lung was 58.4%; with NCI-H226 lung, 93.1%; in the experiment with NCI-H322M lung, 65.4%; with HOP-62 NSCLC, 79.1%; with NCI-H460 lung, 49.5%; with NCI-H522 lung, 25.4%. In addition, the growth is 65.4% in the experiment on A549/ATCC NSCLC; 59% in the experiment with 786-0 renal; 91.1% in the experiment with COLO 205 colon; 50.6% in the experiment with DU-145 prostate; 18.2% in the experiment with K-562 leukemia; 86.1% with MALME-3M melanoma. The growth in the experiment on MDA-MB-231 breast was 55%; in the experiment with RXF 393 renal, 70.2%; in the experiment with SF-268 CNS, 66.6%; in the experiment on SF-295 CNS it was 56.9%; with SF-539 CNS, 65.6%; in the experiment on UACC-257 melanoma, 81.6%. The growth in the experiment on M14 melanoma was 51.1%.
`C=CC1(C)C(O[Si](C)(C)C(C)(C)C)CC2C3OC(=O)NC31c1cccc3c1[C@H](C(=O)N3C)C2(C)C` (stereo partly specified): the growth with NCI-H23 lung is 59.7%; with NCI-H226 lung, 66.7%; in the experiment with NCI-H322M lung, 78.3%; with HOP-62 NSCLC, 85.5%; with NCI-H460 lung it was 44.7%; in the experiment with NCI-H522 lung, 44.1%. In addition, the growth in the experiment on A549/ATCC NSCLC was 41.7%; in the experiment on 786-0 renal, 73.6%; in the experiment on COLO 205 colon, 40.8%; in the experiment on DU-145 prostate, 76.2%; in the experiment on K-562 leukemia it was 34%; in the experiment on MALME-3M melanoma, 64%. Moreover, the growth in the experiment with MDA-MB-231 breast was 43.3%; with RXF 393 renal, 68.6%; in the experiment on SF-268 CNS it was 73.6%; in the experiment on SF-295 CNS, 46.9%; with SF-539 CNS it was 65.4%; with UACC-257 melanoma, 33.1%. Also, the growth in the experiment with M14 melanoma was 48.5%.
With `C=CCN=C(N)SCCCCCCSC(N)=NCC=C`, the growth in the experiment on NCI-H23 lung was 105%; in the experiment on NCI-H226 lung, 97.1%; with NCI-H322M lung, 103%; with HOP-62 NSCLC, 75.1%; in the experiment with NCI-H460 lung, 102%; in the experiment on HOP-92 NSCLC, 63.3%. Also, the growth in the experiment with 786-0 renal was 92.2%; in the experiment with COLO 205 colon, 86.4%; with DU-145 prostate it was 107%; in the experiment with K-562 leukemia it was 79.2%; in the experiment with MALME-3M melanoma, 98.7%; in the experiment on MDA-MB-231 breast, 94.8%. The growth with RXF 393 renal was 109%; in the experiment on SF-268 CNS it was 95%; in the experiment with SF-295 CNS, 97.3%; in the experiment with SF-539 CNS, 99.6%; with UACC-257 melanoma it was 87.8%; in the experiment on M14 melanoma, 92.4%.
As to `C(/C=C/c1ccccc1)=Nc1ccc(CCc2ccc(N=C/C=C/c3ccccc3)cc2)cc1`, the growth in the experiment with NCI-H23 lung was 85.2%; in the experiment on NCI-H226 lung it was 95.9%; with NCI-H322M lung it was 97.6%; with HOP-62 NSCLC, 98.2%; in the experiment on HOP-92 NSCLC, 107%; in the experiment on NCI-H522 lung, 76.6%. Moreover, the growth with A549/ATCC NSCLC was 104%; with 786-0 renal, 106%; in the experiment with COLO 205 colon, 101%; in the experiment on DU-145 prostate, 25.6%; in the experiment with K-562 leukemia, 78.3%; with MALME-3M melanoma, 115%. Further, the growth in the experiment on MDA-MB-231 breast is 92%; in the experiment with RXF 393 renal, 83.8%; in the experiment with SF-268 CNS, 104%; in the experiment with SF-295 CNS, 73.3%; with SF-539 CNS it was 108%; in the experiment with UACC-257 melanoma it was 97.9%. Also, in the experiment with M14 melanoma, the growth is 89.9%.
With `COc1ccc2cc(-c3cnc4nonc4n3)ccc2c1`, the growth in the experiment on NCI-H23 lung was 30.6%; in the experiment with NCI-H226 lung, 52.6%; with NCI-H322M lung it was 54.5%; with HOP-62 NSCLC it was 37.4%; in the experiment on HOP-92 NSCLC it was 80.8%; in the experiment with NCI-H522 lung it was 7.22% (active). Also, the growth with A549/ATCC NSCLC is 36%; with 786-0 renal it was 41.4%; in the experiment with COLO 205 colon it was 16.8%; in the experiment with DU-145 prostate it was 62.9%; with K-562 leukemia, 13.6%; in the experiment with MALME-3M melanoma it was 48.3%. Moreover, the growth in the experiment with MDA-MB-231 breast was 76.4%; in the experiment with RXF 393 renal, 23.4%; in the experiment on SF-268 CNS it was 36.6%; in the experiment with SF-295 CNS, 31.4%; in the experiment with SF-539 CNS, -16% (active); in the experiment with UACC-257 melanoma, 42%. Moreover, the growth in the experiment with M14 melanoma was 10.7%.
As for `COc1cc2cc(NCc3ccc(OC(F)F)cc3)nc(C)c2cc1OC`, the growth in the experiment on NCI-H23 lung is 45.1%; in the experiment on NCI-H226 lung, 75.5%; in the experiment with NCI-H322M lung, 53.4%; with HOP-62 NSCLC, 58.7%; in the experiment with HOP-92 NSCLC it was 63%; in the experiment on A549/ATCC NSCLC, 72.1%. Also, the growth is 61.8% in the experiment on 786-0 renal; 65.7% in the experiment with COLO 205 colon; 75.8% with DU-145 prostate; 34% in the experiment on K-562 leukemia; 72.4% in the experiment with MALME-3M melanoma; 62.6% with MDA-MB-231 breast. Further, the growth is 67.1% with RXF 393 renal; 73.2% with SF-268 CNS; 35% in the experiment with SF-295 CNS; 69.1% with SF-539 CNS; 87.5% in the experiment on UACC-257 melanoma; 63.9% in the experiment on M14 melanoma.
